According to PubChem BioAssay (NCATS):
Values joined by “and” are separate entries in the source; they are usually repeats but may differ in a detail not shown here. Identical values can stand only once. Results filed as inconclusive are left out. Some structures have more than one record in an assay (separate samples or runs), and their calls can disagree. Active and inactive are the calls of the source. Calls come from the whole dose curve; as a rule, active = well fitted curve in the direction sought with a large enough effect; inconclusive = small, poorly fitted or top-dose-only effect, or another doubt; inactive = no such curve, though single readings can be large; an effect the other way counts as inactive or inconclusive.

Columns and labels:
[1] = Viability qHTS for spleen associated tyrosine kinase inhibitor (SYKi) naive MV4-11 cells (AID 1963823); note: nearly all actives have a fitted effect of over 40% in size
Method in brief: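 qHTS, SYK inhibitor-naive MV4-11; 500 cells/well; 72 hr compound exposure, 37 C; CellTiter-Glo added, 10 min RT; luminescence read.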

[2] = Viability qHTS for spleen associated tyrosine kinase inhibitor (SYKi) drug resistant MV4-11 cells (AID 1963824); note: nearly all actives have a fitted effect of over 35% in size
Method in brief: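 CellTiter-Glo luminescence, read 10 min after reagent addition, reports viability after a 72 hr compound exposure. Cells are an MV4-11 line made resistant to SYK inhibition, seeded at 500 per well onto compound-containing plates.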

[3] = Cellular viability qHTS for adrenocortical cancer (ACC) cell line SW-13 (AID 1963989); settings: SW-13 ACC cells viability, CellTiter-Glo, 48 h; activity (max response): stronger effect = lower value; note: nearly all actives have a fitted effect of over 65% in size;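 for activity (max response): cells grown in serum-free medium with ITS supplement; % is set by controls: 0 for no effect and ±100 for the full control effect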
Method in brief: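 Here, serum-free SW-13 cultures were dosed up to 46 uM. Following 48 h, ATP-dependent luminescence (CellTiter-Glo) reported viable cells, and logistic modeling produced IC50 values.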

[4] = Cellular viability qHTS for adrenocortical cancer (ACC) cell line NCI-H295R (AID 1963990); note: nearly all actives have a fitted effect of over 60% in size
Method in brief: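 Viability of NCI-H295R after 48 h of treatment (final up to 46 uM) measured through cellular ATP luminescence.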
Potency is the fitted concentration of half-maximal effect.

[2H]C([2H])([2H])C(O)([C@@H](C)/C=C/[C@@H](C)[C@H]1CC[C@H]2/C(=C/C=C3C[C@@H](O)C[C@H](O)C3)CCC[C@]12C)C([2H])([2H])[2H]
inactive: activity (max response) [3] -26.6% | Potency [4]
active: Potency [1] 0.0105 µM | Potency [2] 0.468 µM

Cc1cc(I)ccc1Nc1c(C(=O)NOCC2CC2)cc(F)c(F)c1F
active: Potency [1] 2.31 µM | Potency [2] 2.59 µM | Potency [3] 3.16 µM | Potency [4] 3.98 µM

Cc1ccc(S(=O)(=O)Cc2nc(-c3ccc(C(=O)NCc4cccnc4)cc3)oc2C)cc1
active: Potency [1] 0.0118 µM | Potency [2] 0.0105 µM | Potency [3] 0.199 µM | Potency [4] 0.0501 µM

COc1cc(Cc2cnc(N)nc2N)cc(OC)c1OC
inactive: Potency [1] | Potency [2] | activity (max response) [3] -3.43% | Potency [4]

CCCCCCCCCCCCCCCC[N+](C)(C)Cc1ccccc1
active: Potency [1] 2.37 µM | Potency [2] 1.88 µM | Potency [3] 8.2 µM | Potency [4] 8.2 µM

Cn1cc(-c2cc(Oc3cc(F)c(NC(=O)C4(C(=O)Nc5ccccc5)CC4)cc3F)ccn2)cn1
active: Potency [1] 0.103 µM | Potency [2] 0.461 µM | Potency [3] 25.1 µM | Potency [4] 28.2 µM

O=[N+]([O-])c1ccc(O)c2ncccc12
active: Potency [1] 2.99 µM and 4.68 µM | Potency [2] 7.5 µM and 4.68 µM | Potency [3] 2.91 µM and 10 µM | Potency [4] 411 nM and 2.82 µM

O=C(NO)c1cnc(N2C[C@H]3C[C@@H]2CN3c2cc(C(F)(F)F)ccn2)nc1
active: Potency [1] 2.35 µM | Potency [2] 2.35 µM | Potency [3] 10 µM | Potency [4] 2.82 µM

COc1cccc2c1C(=O)c1c(O)c3c(c(O)c1C2=O)C[C@@](O)(/C(CO)=N/NC(=O)CCCCCN1C(=O)C=CC1=O)C[C@@H]3O[C@H]1C[C@H](N)[C@H](O)[C@H](C)O1
active: Potency [1] 0.132 µM | Potency [2] 0.186 µM | Potency [3] 3.55 µM | Potency [4] 14.1 µM

CC(C)=CCC/C(C)=C/CO
inactive: Potency [1] | Potency [2] | activity (max response) [3] 10% | Potency [4]

Cc1c(N(C)C)c(=O)n(-c2ccccc2)n1C
inactive: Potency [1] | Potency [2] | activity (max response) [3] 10.1% | Potency [4]

O=C(NCc1cccc(O)c1)Nc1nc(-c2ccncc2)cs1
active: Potency [1] 10.3 µM | Potency [2] 16.4 µM
inactive: activity (max response) [3] -22.1% | Potency [4]

C#C[C@]1(O)CC[C@H]2[C@@H]3CCc4cc(O)ccc4[C@H]3CC[C@@]21C
inactive and 14.8 µM (active): Potency [1]
active: Potency [3] 7.94 µM | Potency [4] 3.55 µM
inactive and 7.42 µM (active): Potency [2]

COc1ccc(-c2cc(=O)c3c(O)cc(O[C@@H]4O[C@H](CO[C@@H]5O[C@@H](C)[C@H](O)[C@@H](O)[C@H]5O)[C@@H](O)[C@H](O)[C@H]4O)cc3o2)cc1O
inactive: Potency [1] | Potency [2] | activity (max response) [3] -2.14% and 4.75% | Potency [4]

CC(C)OP(=O)(CP(=O)(OC(C)C)OC(C)C)OC(C)C
inactive: Potency [1] | Potency [2] | activity (max response) [3] 9.07% | Potency [4]

COC(=O)c1ccc(NC(C)=O)cc1OC
inactive: Potency [1] | Potency [2] | activity (max response) [3] -6.56% | Potency [4]

C=CC(=O)Nc1ccc2ncnc(Nc3cccc(Br)c3)c2c1
active: Potency [1] 2.59 µM | Potency [2] 2.31 µM | Potency [3] 1.26 µM | Potency [4] 4.47 µM

O=c1oc2c(C3OCCCO3)c(O)ccc2c2c1CNCC2
inactive: activity (max response) [3] 5.04% | Potency [4]
active: Potency [1] 13.2 µM | Potency [2] 11.8 µM

C[C@@H]1N=C(N)NC(N(C)C)=N1
inactive: Potency [1] | Potency [2] | activity (max response) [3] -4.04% | Potency [4]

COc1cc(N2CCC(N3CCN(C)CC3)CC2)ccc1Nc1ncc(Cl)c(Nc2ccccc2S(=O)(=O)C(C)C)n1
active: Potency [1] 92 nM and 148 nM | Potency [2] 116 nM and 209 nM | Potency [3] 5.01 µM | Potency [4] 1.12 µM

Cc1c(-c2ccccc2)oc2c(C(=O)OCCN3CCCCC3)cccc2c1=O
inactive: Potency [1] | Potency [2] | activity (max response) [3] -7.2% | Potency [4]

CSc1ccc(C(=O)c2[nH]c(=O)[nH]c2C)cc1
inactive: Potency [1] | Potency [2] | activity (max response) [3] 15.3% | Potency [4]

CC(=O)CC(c1ccc([N+](=O)[O-])cc1)c1c(O)c2ccccc2oc1=O (configuration not stated)
inactive: Potency [1] | Potency [2] | activity (max response) [3] -8% | Potency [4]
